The full list was thinned out, with hits kept by preference.
Candida biofilm: clotrimazole potentiators killing Candida biofilms, primary screen, with clotrimazole, Alamar Blue | C. albicans biofilm + clotrimazole | inhibition, % at 6 µM | 0.14% of 85,000 active | AID 834, 2007;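 active = inhibition above 20%; inactive = inhibition below 20%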;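 note: preformed 24 hr biofilms exposed to compound for 48 hr; 0% = biofilm without compound and 100% = blank killed by clotrimazole plus chlorhexidine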
TNAP act DEA: human TNAP enzyme activators, primary screen, biochemical, luminescent, intermediate phosphate acceptor level | Alkaline phosphatase, tissue-nonspecific isozyme (Homo sapiens), P05186 | purified TNAP, CDP-star luminescence, 100 mM DEA, 30 min; hits give high values; scale: 0 levamisole-inhibited, 1 vehicle-only enzyme | activation factor at 20 µM | 64,000 tested, under 10 active;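 active = activation factor of at least 2 at 20 µM, relative to controls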
D1 mod: D1 CRE-luciferase signal change, two-sided – cell-based, HEK293 D1, dopamine EC30, D1 allosteric modulator project, primary screen. B-score at 10 µM. dopamine EC30 potentiation; actives deviate in either direction. AID 641, 2007. 5.9% of 58,000 active;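 active = luminescence count or its row- and column-corrected plate score outside the 99.7% band of the plate's sample wells, on either side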
FXIIa mix inh: human factor XIIa inhibitors, primary screen, biochemical, pooled compound mixtures, fluorogenic substrate; 0.2% of 62,000 active; purified FXIIa; inhibition, % at 5 µM; Coagulation factor XII (Homo sapiens), P00748; AID 684, 2007;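 note: 0% = enzyme without compound and 100% = no enzyme blank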
FXIa inh mix: FXIa protease inhibitors in compound pools, primary screen, biochemical, 10-compound mixtures; Coagulation factor XI (Homo sapiens), P03951; purified FXIa, fluorogenic substrate, pooled mixtures; inhibition, % at 5 µM; 0.19% of 62,000 active;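 note: each value is inhibition by a whole ten-compound pool holding the compound; 0% = enzyme with no mixture and 100% = wells lacking enzyme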
Target sequence (P03951 19-387 limits assumed): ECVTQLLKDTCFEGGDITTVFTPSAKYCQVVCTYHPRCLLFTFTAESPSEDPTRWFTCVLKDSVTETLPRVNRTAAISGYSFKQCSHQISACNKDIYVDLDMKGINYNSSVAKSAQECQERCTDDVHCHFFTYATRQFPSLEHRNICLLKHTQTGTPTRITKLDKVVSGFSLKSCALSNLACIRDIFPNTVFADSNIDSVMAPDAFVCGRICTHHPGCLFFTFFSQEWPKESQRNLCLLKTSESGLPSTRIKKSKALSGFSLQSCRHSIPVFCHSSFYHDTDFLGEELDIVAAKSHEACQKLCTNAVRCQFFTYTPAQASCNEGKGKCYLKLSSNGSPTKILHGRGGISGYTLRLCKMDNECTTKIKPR
Target sequence (P03951 388-625 limits assumed): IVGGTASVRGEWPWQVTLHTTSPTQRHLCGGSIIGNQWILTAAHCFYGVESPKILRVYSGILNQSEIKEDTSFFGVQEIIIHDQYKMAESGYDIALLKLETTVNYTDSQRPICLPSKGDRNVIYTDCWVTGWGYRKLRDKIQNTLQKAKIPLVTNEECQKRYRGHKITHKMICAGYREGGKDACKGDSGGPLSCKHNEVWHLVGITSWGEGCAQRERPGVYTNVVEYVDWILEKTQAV
HePTP inh: inhibitors of human HePTP phosphatase, primary screen, biochemical, absorbance, leukemia target | inhibition, % at 20 µM | recombinant HePTP phosphatase activity, OD absorbance | 0.64% of 110,000 active | Tyrosine-protein phosphatase non-receptor type 7 (Homo sapiens), P35236 | AID 521, 2006; in the data active = inhibition above about 50%; inconclusive = no clear call, values can overlap the other calls;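 note: plate controls were vehicle for no effect and reference inhibitor for full effect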
D1 mod confirm: D1 receptor positive allosteric modulators, retest, confirmation, cell-based, HEK293 D1, CRE-luciferase, duplicate. shares compounds with D1 mod. dopamine EC30 potentiation; hits give high values. luminescence at 10 µM. 88% of 2,200 active;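 active = luminescence in either of two replicates above the same-plate mean plus 3 SD of the low-dose dopamine control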
D1 no dopamine: D1 receptor agonism without dopamine, confirmation, mechanism study for D1 allosteric modulator project, cell-based, HEK293 D1, CRE-luciferase, secondary assay 1; shares compounds with D1 mod; luminescence, no dopamine; hits give high values; luminescence at 10 µM; 0.8% of 1,900 active; AID 646, 2007; in the data active = luminescence above about 3900
Isoprot counter: alters isoproterenol CRE-luciferase response in HEK293 cells; shares compounds with D1 mod; HEK293 D1 CRE-luciferase, isoproterenol EC30 counter-screen; hits give high values; luminescence at 10 µM; 63% of 2,200 active;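 active = luminescence in either replicate above plate mean of wells with a partly effective reference agonist dose plus 3 SD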;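 note: isoproterenol raises cAMP through native beta-adrenoceptor Gs so signal bypasses D1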
* = called active by the depositor. Cut-off read from the data, not from the text of the source, unless noted: active = inhibition above about 20% (passing the limit was not always enough); inactive = the rest.

`Cn1c(O)c(C(=O)c2ccccc2)c(=O)n(C)c1=O` gave Candida biofilm 8, D1 mod 8.4*, D1 mod confirm 6612, D1 no dopamine 1668 and Isoprot counter 2604.
`Cc1cc([N+](=O)[O-])c(C)cc1-c1ccc(C=C2C(=O)NC(=O)NC2=O)o1` gave HePTP inh -19.
For CN1C(=O)NC(=O)/C(=C/c2cn(C)c3ccccc23)C1=O the results were HePTP inh -7.
`COc1ccc(Cc2nccc3cc(OC)c(OC)cc23)cc1OC` gave Candida biofilm -4, TNAP act DEA 0.9, D1 mod 13*, FXIIa mix inh -19, FXIa inh mix 7, HePTP inh 6, D1 mod confirm 7016*, D1 no dopamine 2184 and Isoprot counter 9832*.
`Cc1ccc2c(c1)[C@@H]1CN(C)CC[C@@H]1N2C(=O)Nc1cccc(C(F)(F)F)c1` gave Candida biofilm 4, TNAP act DEA 0.9, D1 mod -4.8*, FXIIa mix inh 4, FXIa inh mix 3 and HePTP inh -6.
`Clc1cccc(CNCCc2c[nH]c3ccccc23)c1` gave HePTP inh 4.
Fc1ccc2c(c1)nnn2C1CCN(Cc2nnnn2CCc2ccccc2)CC1 was read as Candida biofilm 1, TNAP act DEA 1, D1 mod -1.5, FXIIa mix inh 11, FXIa inh mix 8 and HePTP inh 6.
For COCCOC(=O)c1c(N)n(Cc2ccc(OC)cc2)c2nc3ccccc3nc12 the results were Candida biofilm -5, TNAP act DEA 0.8, D1 mod 6.3*, FXIIa mix inh 18, FXIa inh mix -9, HePTP inh -6, D1 mod confirm 12708*, D1 no dopamine 1440 and Isoprot counter 3028*.
For O=c1[nH]c(=O)n(Cc2ccccc2)c(O)c1C=C1C=Nc2ccccc21 the results were HePTP inh 9.
`O=C(COc1ccccc1)N1CCN(C2CCN(Cc3ccccc3)CC2)CC1` gave HePTP inh -1.
Screening O=C1NC(=O)N(c2cccc(Br)c2)C(=O)/C1=C/c1ccco1 returned HePTP inh 102*.
`OC12CCCCC1C(c1ccc(Br)cc1)NCC2` (stereo not given) gave HePTP inh -14.
For CN1C(=O)NC(=O)/C(=C/c2ccc(Br)o2)C1=O the results were HePTP inh 76*.
For CCOc1ccc(N2C(=O)/C(=C/c3ccc(Br)o3)C(=O)NC2=S)cc1 the results were HePTP inh 101*.
C=CCN(CC=C)Cc1c[nH]c2ccccc12 was read as TNAP act DEA 0.9, D1 mod -5.6*, FXIIa mix inh -19, FXIa inh mix 9 and HePTP inh 14.
Screening Cc1ccc2c(c1)C1CN(C)CCC1N2C(=O)c1ccc(Br)o1 (stereo not given) returned Candida biofilm 12, TNAP act DEA 1, D1 mod -3.1*, FXIIa mix inh 4, FXIa inh mix 2 and HePTP inh -4.
For Cc1c(C(=O)N2CCC3(CC2)OCCO3)sc2ncnc(N3CCN(c4ccccn4)CC3)c12 the results were Candida biofilm 5, TNAP act DEA 0.9, D1 mod -6.7*, FXIIa mix inh 9, FXIa inh mix 10 and HePTP inh 8.
COc1ccc(Br)cc1CN1CCN(Cc2ccc(F)cc2)CC1 was read as HePTP inh 16.
`O=c1[nH]c(=S)n(-c2ccccc2F)c(O)c1C=C1C=CC=N1` gave HePTP inh 103*.
Screening COc1ccc(N2C(=O)NC(=O)/C(=C/c3cn(CC(=O)Nc4ccccc4)c4ccccc34)C2=O)cc1 returned HePTP inh 0.
For CN1CCC(N(C)c2ncnc3ccc(Br)cc23)CC1 the results were Candida biofilm 6, TNAP act DEA 0.9, D1 mod -4.3*, FXIIa mix inh -20, FXIa inh mix -12 and HePTP inh 8.
c1ccc2c(CCNC3=NCCC3)c[nH]c2c1 was read as Candida biofilm 13, TNAP act DEA 0.9, D1 mod -2.7*, FXIIa mix inh -5, FXIa inh mix -19 and HePTP inh 11.
COC(=O)c1c(N)n(Cc2ccc(OC)cc2)c2nc3ccccc3nc12 was read as Candida biofilm -1, TNAP act DEA 0.9, D1 mod 7*, FXIIa mix inh 2, FXIa inh mix -19, HePTP inh 2, D1 mod confirm 8940*, D1 no dopamine 1728 and Isoprot counter 3196*.
`O=C(CF)NC(=C(Cl)Cl)P(=O)(c1ccccc1)c1ccccc1` gave HePTP inh 103*.
Screening CCOc1ccc(N2C(=O)/C(=C/c3ccc(C)o3)C(=O)NC2=S)cc1 returned HePTP inh 24.
For Cc1ccc2c(c1)C1CN(C)CCC1N2C(=O)Nc1cccc(C(F)(F)F)c1 (stereo not given) the results were Candida biofilm -3.
Screening Fc1ccc2c(c1)nnn2C1CCN(Cc2ccccc2)CC1 returned Candida biofilm 6, TNAP act DEA 0.9, D1 mod -4.4*, FXIIa mix inh 4, FXIa inh mix 1 and HePTP inh 6.
CCc1ccc(CN2CCN(C(=O)COc3ccc4ccccc4c3)CC2)cc1 was read as HePTP inh -11.
CN1C(=O)C(=Cc2ccccc2Cl)C(=O)N(C)C1=O was read as HePTP inh 8.
CCn1nc(-c2ccccc2)nc2c(=O)n(C)c(=O)nc1-2 was read as TNAP act DEA 0.8, D1 mod -8.7*, FXIIa mix inh 8, FXIa inh mix 7 and HePTP inh inconclusive.
Screening Cc1ccc2c(c1)C1CN(C)CCC1N2S(=O)(=O)c1ccccc1 (stereo not given) returned Candida biofilm 6, TNAP act DEA 0.9, FXIIa mix inh 15, FXIa inh mix 0 and HePTP inh -3.

Source: PubChem BioAssay (several laboratories)
